Bioassay records: PubChem, ICCB-Longwood Screening Facility, Harvard Medical School
S aureus helic = S. aureus DNA helicase inhibition | hit rate 0.05% among 120,000 | AID 485395 | purified S. aureus helicase, fluorescence unwinding assay | inhibition, % (concentration not given with the values); in the data active means inhibition above about 25%, passing the limit was not always enough
Sa growth 42C = S. aureus growth inhibition; S. aureus RN4220 growth, OD600, 20 h, 42 °C; stronger effect = lower value; relative growth, % (concentration not given with the values); hit rate 0.53% among 170,000;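 active means relative growth at most 50% at the other temperature and 20+ points below 30 °C, or under 10% at both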
Of the large screens only hits and unclear results are named; the others gave an inactive call; ! = not confirmed by another sample. The full list was thinned out, with hits kept by preference.

CSc1ccc(S(=O)(=O)N(C)C)cc1	none
CCn1cc(C(=O)O)c(=O)c2cc(F)c(N3CCN(C(C)=O)CC3)cc21	none
CCc1ccc(OCC(=O)c2c(O)c3ccccc3oc2=O)cc1	Sa growth 42C 4.4
COC(=O)c1ccc(-n2c(C)ccc2C)cc1	none
COc1ccc(CN2C(=O)c3[nH]nc(-c4ccccc4O)c3C2c2ccc(O)cc2)cc1 (stereo not given)	none
CC(OC(=O)C1CC2CCCC(C1)C2=O)C(=O)N1c2ccccc2CC1C (stereo not given)	none
CC(C)CCn1c(=O)c2ccccc2n2c(COC(=O)c3cc(F)cc(F)c3)nnc12	none
Oc1cc2c(cc1C(c1ccc(C(F)(F)F)cc1)N1CCOCC1)OCO2 (stereo not given)	none (no result: S aureus helic)
O=C(O)c1cn(C2CC2)c2cc(N3CCNCC3)c(F)cc2c1=O	Sa growth 42C 0.7! (no result: S aureus helic)
CS(=O)(=O)c1ccccc1C(=O)Nc1nnc(-c2ccc(Cl)cc2)o1	none
O=C(CSc1ccccc1Cl)N1CCCC1	none
CC1c2ccsc2CCN1C(=S)NC(=O)c1cccs1 (stereo not given)	Sa growth 42C -0.4 (no result: S aureus helic)
Cc1ccc2[nH]c(C)cc(=S)c2c1	Sa growth 42C 5.8
O/N=C/c1ccc(Cl)cc1	none
CC(C)N(CC(=O)c1cccs1)Cc1ccccc1	Sa growth 42C -1.0
Brc1cc2c(cc1Cn1nnc(-c3cccs3)n1)OCO2	none
N#C/C(=C(/O)COc1ccccc1)c1nc2ccccc2s1	none
CCC(C)S(=O)(=O)c1oc(-c2ccc(F)cc2)nc1S(=O)(=O)c1ccc(C)cc1 (stereo not given)	none
Cc1no[n+]([O-])c1COc1cccc(/C=C2\SC(=S)NC2=O)c1	Sa growth 42C -0.8
COc1ccc(C2=C[N+](=O)C(C)(C)C(C)(C)N2[O-])cc1	none
CC1CCCCN1C(=O)c1cc2nc(-c3ccc(Cl)cc3)cc(C(F)(F)F)n2n1 (stereo not given)	none
Cc1ccc2oc(-c3ccccc3)cc(=NCCN(C)C)c2c1	none
CCN1CCN(C(=O)N[C@@H](C(=O)N[C@@H]2C(=O)N3[C@@H]2SC(C)(C)[C@@H]3C(=O)O)c2ccccc2)C(=O)C1=O	Sa growth 42C -0.5 (no result: S aureus helic)
O=C(c1cc2ccc3cccnc3c2[nH]1)N1CCN(Cc2ccccc2)CC1	none
CN(C)c1ccc(C(c2cc3c(cc2O)OCO3)N2CCCCC2)cc1 (stereo not given)	Sa growth 42C 0.9
Fc1ccc(Nc2nc3ccccc3nc2Nc2ccc(F)cc2)cc1	Sa growth 42C -0.4
C[C@@H]1CN(c2c(F)c(N)c3c(=O)c(C(=O)O)cn(C4CC4)c3c2F)C[C@H](C)N1	Sa growth 42C -0.1 (no result: S aureus helic)
COc1ccc(-c2cc(C3CCN(c4nc(N)c5cc(OC)c(OC)cc5n4)CC3)[nH]n2)cc1OC	none
CNC(=O)Nc1cc(C(F)(F)F)cc(C(F)(F)F)c1	none (no result: S aureus helic)
COc1cc2c(C#N)c(N(C)CCc3ccc(OC)c(OC)c3)nc(N)c2c(N)n1	none
CCN(C(=O)CSc1nnc(-c2ccco2)n1Cc1ccccc1)C1=CCCC1	none
CC(C)c1ccc(C2C(C#N)=C3N=C(N)c4ccccc4N3C3=C2C(=O)CCC3)cc1 (stereo not given)	none
Cc1ccc(C(=O)c2ccc(N3CCOCC3)c(F)c2)cc1	none
COc1ccc2c(ccc(/C=C3\Sc4ccccc4N3C)[n+]2C)c1	Sa growth 42C 4.7
CC1(C)S[C@@H]2[C@H](NC(=O)[C@H](N)c3ccccc3)C(=O)N2[C@H]1C(=O)O	Sa growth 42C -0.9! (no result: S aureus helic)
Nc1ccccc1SC(CC(=O)c1ccc(Br)cc1)c1ccccc1 (stereo not given)	none (no result: S aureus helic)
O=c1oc2ccc(Br)cc2cc1-c1ccc2c(c1)OCCO2	none (no result: Sa growth 42C)
CS(=O)(=O)c1sc(C#N)c2c1C(=O)CCC2	Sa growth 42C 0.4
O=C(NCc1cccnc1)c1cn(C2CC2)c2cc(N3CCN(C(=O)c4cccc(Cl)c4)CC3)c(F)cc2c1=O	Sa growth 42C 4.6
CS(=O)(=O)c1sc(Br)c2c1C(=O)CCC2	none (no result: S aureus helic)
CS(=O)(=O)c1ncc(Cl)c(C(=O)NCc2ccccc2)n1	none
CCOc1ccc(C(=O)C(C)Sc2nnnn2-c2ccc(OC)cc2)cc1 (stereo not given)	S aureus helic 29
Cc1cc(-c2nc(C34CC5CC(CC(C5)C3)C4)cs2)no1	none
O=C(CCn1cccc1)NCCCc1ccccc1	none
O=C(O)C1=C(CSc2nnnn2CS(=O)(=O)O)CS[C@@H]2C(NC(=O)[C@H](O)c3ccccc3)C(=O)N12 (stereo not given in full)	Sa growth 42C -0.7 (no result: S aureus helic)
Cc1cc(C)n(-c2nc(NC(C)C)nc(NC(C)C)n2)n1	Sa growth 42C -0.4
CCS(=O)(=O)c1oc(-c2ccc(F)cc2)nc1S(=O)(=O)c1ccc(Br)cc1	none (no result: S aureus helic)
Cn1ccnc1C(N)c1ccccc1 (stereo not given)	none
Cc1ccc(Nc2cc(=O)[nH]c(=O)[nH]2)cc1C	Sa growth 42C 8.5 (no result: S aureus helic)
CCOC(=O)Oc1cc2oc(=O)sc2cc1Cl	Sa growth 42C 4.9
COc1cc(OC)c2c3c(c(=O)oc2c1)CCCC3	none (no result: Sa growth 42C)
C=CCNC(=O)C1=CC(c2ccc(C)cc2)=NS(=O)(=O)N1C	none
CCN1CCN(c2cc3c(cc2F)c(=O)c(C(=O)O)cn3C2CC2)CC1	Sa growth 42C -0.9 (no result: S aureus helic)
CS(=O)(=O)NCc1ccccc1	none
O=C(Oc1ccc(Cl)cc1)c1cc(-c2ccc3c(c2)OCCO3)on1	none (no result: S aureus helic)
Cc1cccc2nc(-c3ccccn3)c(Nc3ccc(F)cc3)n12	Sa growth 42C 1.2 (no result: S aureus helic)
Nc1n(N)c2ccccc2[n+]1CC(=O)c1ccccc1	none
N#CC1=C(CBr)NC(CBr)=C(C#N)C12CCCCC2	S aureus helic 48.0
CO[C@@H]1[C@@H](O[C@@H]2O[C@H](C)[C@@H](O[C@H]3C[C@@](C)(O)[C@H](O)[C@H](C)O3)[C@H](N(C)C)[C@H]2O)[C@@H](CC=O)C[C@@H](C)[C@@H](O[C@H]2CC[C@H](N(C)C)[C@@H](C)O2)/C=C/C=C/C[C@H](C)OC(=O)C[C@H]1O	none (no result: S aureus helic)
CSC1(N2CCc3ccccc3C2)NN=C(C)C(=O)N1 (stereo not given)	none
O[N+]1=CC=CCC1=S.On1ccccc1=S.[Zn]	Sa growth 42C -0.3 (no result: S aureus helic)
CC(=O)OCC1=C(C(=O)O)N2C(=O)[C@@H](NC(=O)Cc3cccs3)[C@H]2SC1	Sa growth 42C -0.7 (no result: S aureus helic)
Cn1c(O)c(N=NC(=O)c2ccccc2)c2ccccc21	none
COc1ccccc1CN(Cc1cccs1)C(=O)C1CCCN1C(=O)c1cccs1 (stereo not given)	none
CC(=O)NC[C@H]1CN(c2ccc(N3CCOCC3)c(F)c2)C(=O)O1	Sa growth 42C -0.8 (no result: S aureus helic)
COC(=O)C1=NN(c2c(C)cccc2Cl)C(=O)C1	none (no result: S aureus helic)
COc1cc2cc3c4c(cc(OC)c(OC)c4c2cc1OC)CCN3C	Sa growth 42C 6.6
O=C(OCc1cc(=O)oc2cc3c(cc12)CCC3)c1ccccn1	none
CC(C)c1ccc(NC(=O)Cn2nnc(C(=O)NCc3ccccc3)c2N)cc1	none
CSc1cccc(NC(C#N)c2ccccc2)c1 (stereo not given)	none (no result: S aureus helic)
COC(=O)c1sc(-c2cccs2)cc1N1C(=O)C=CC1=O	none (no result: S aureus helic)
CCC1(C(=O)OC)NC(c2ccc(OC)cc2)C2C(=O)N(C)C(=O)C21 (stereo not given)	none
Cc1ccc(-c2ccc(CCC(=O)O)o2)cc1	Sa growth 42C -1.4
CC(C)S(=O)(=O)c1oc(-c2cccs2)nc1S(=O)(=O)c1ccc(F)cc1	none (no result: S aureus helic)
COCC1=C(C(=O)OC(C)OC(=O)OC(C)C)N2C(=O)[C@@H](NC(=O)/C(=N/OC)c3csc(N)n3)[C@H]2SC1 (stereo not given in full)	none (no result: S aureus helic)
C=C1c2cccc(O)c2C(O)=C2C(=O)C3(O)C(O)=C(C(N)=O)C(=O)C(N(C)C)C3C(O)C12 (stereo not given)	Sa growth 42C 4.3
O=C(Nc1cccc(Br)c1)Nc1nc2c(s1)CCCCCC2	Sa growth 42C 37.0 (no result: S aureus helic)
COc1ccc(-n2nnnc2SCSc2nnnn2-c2ccc(OC)cc2)cc1	none
CCn1cc(C(=O)O)c(=O)c2cc(F)c(N3CCN(C(=O)c4ccc(F)cc4)CC3)cc21	none
CC(=O)OC1C(OC(C)=O)N(C)C(=O)N1C (stereo not given)	none
CCCCc1ccc(Nc2cc(C)nc(-n3nc(C)cc3C)n2)cc1	none (no result: S aureus helic)
COc1ccc(NC(=O)c2nc(S(C)(=O)=O)ncc2Cl)cc1Cl	none
CCOC(=O)c1cn(CC)c2cc(N3CCCC3)c(F)cc2c1=O	none
Clc1ccc(-c2nc(NCc3ccco3)c3ccccc3n2)c(Cl)c1	none
Cc1cc(Nc2cc(F)ccc2C)nc(-n2nc(C)cc2C)n1	Sa growth 42C 3.1 (no result: S aureus helic)
